Experimental data published in PubChem BioAssay AID488969 (Vanderbilt High Throughput Screening Facility, 2010).
In all, about 110,000 compounds were measured (“z-score”: median about -0.1, highest 2% from about 2 on). The full list was thinned out, with the highest values kept by preference. Calls of active or inactive are those of the source.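 How the source made its calls: active means z-score in the third read window above 3 or below -3; inactive means the rest.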

These molecules were tested against Metabotropic glutamate receptor 8 (Rattus norvegicus) (UniProt P70579) (assay: mGluR8 Gi/Go-coupled signaling modulation – cell-based, rat, thallium flux, HTS, primary screen (AID 488969)). Conditions: HEK293 rat mGluR8, GIRK (G protein-gated inwardly rectifying potassium channel) thallium flux, FluoZin2; at 10 µM; stronger effect = higher value; submaximal glutamate (EC20) added with thallium.
Chain of Metabotropic glutamate receptor 8 (Rattus norvegicus) (P70579 whole entry, looked up): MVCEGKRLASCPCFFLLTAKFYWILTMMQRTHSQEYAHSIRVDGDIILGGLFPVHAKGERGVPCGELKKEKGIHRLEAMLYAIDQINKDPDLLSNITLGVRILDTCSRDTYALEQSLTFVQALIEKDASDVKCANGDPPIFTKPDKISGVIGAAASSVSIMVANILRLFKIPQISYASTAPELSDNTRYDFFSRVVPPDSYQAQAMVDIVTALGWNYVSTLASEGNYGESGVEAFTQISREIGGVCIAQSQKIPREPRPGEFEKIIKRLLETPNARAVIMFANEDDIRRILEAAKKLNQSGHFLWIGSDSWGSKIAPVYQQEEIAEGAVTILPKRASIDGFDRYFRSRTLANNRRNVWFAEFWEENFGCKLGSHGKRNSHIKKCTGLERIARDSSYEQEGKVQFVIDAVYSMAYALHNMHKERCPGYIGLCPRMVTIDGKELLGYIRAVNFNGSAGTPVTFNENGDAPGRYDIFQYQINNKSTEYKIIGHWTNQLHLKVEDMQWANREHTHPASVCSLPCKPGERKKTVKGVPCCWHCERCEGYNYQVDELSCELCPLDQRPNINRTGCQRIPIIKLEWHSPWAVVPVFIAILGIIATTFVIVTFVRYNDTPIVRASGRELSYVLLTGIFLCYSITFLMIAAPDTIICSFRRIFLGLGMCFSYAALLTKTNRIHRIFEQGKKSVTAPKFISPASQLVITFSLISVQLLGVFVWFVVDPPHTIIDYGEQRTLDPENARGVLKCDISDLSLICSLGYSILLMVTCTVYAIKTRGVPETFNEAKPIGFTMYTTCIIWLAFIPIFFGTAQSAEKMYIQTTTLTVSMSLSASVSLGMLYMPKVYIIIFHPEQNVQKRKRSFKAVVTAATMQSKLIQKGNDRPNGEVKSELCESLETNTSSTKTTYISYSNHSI
With `COC(=O)c1ccc(Cl)c(NC(=O)CN(c2ccc3c(c2)OCO3)S(C)(=O)=O)c1` the z-score was 0.625.
`CCC(=O)Nc1cccc(NC(=S)NC(=O)c2cccc(C)c2)c1` showed a z-score of 0.23.
Work on `CC(C)OCCCNC(=O)c1cc2c(=O)n(C)c3ccccc3c2n1C` yielded a z-score of -0.527.
`Cc1cc(C)cc(-n2c(SC(C)C(=O)NCc3ccc4c(c3)OCO4)nc3ccccc3c2=O)c1` (stereo not drawn) gave a z-score of -0.19.
`CN(C)C(=O)C(=O)c1c(-c2ccccc2)cc2ccccn12` gave a z-score of -0.294.
For `CC(C)Oc1ccc(C(=O)NC2(C(F)(F)F)N=C3SCCN3C2=O)cc1` (stereo not drawn), the z-score was 0.873.
`CSC1=NSC2=NC(=O)/C(=C/c3coc4ccccc4c3=O)C(=N)N12` was tested, and the z-score was 10.4 (active).
`Cc1cc(C)n(-c2ccc(Cl)c(C(=O)Nc3cc(C(F)(F)F)ccc3Cl)n2)n1` gave a z-score of 0.25.
`CC(C)N1CCC(=NNc2ccc(S(=O)(=O)N3CCOCC3)cc2[N+](=O)[O-])CC1` was tested, and the z-score was 0.0912.
For `Cc1cc(C)cc(N(CC(=O)O)S(=O)(=O)c2c(C)noc2C)c1`, the z-score was -0.132.
`O=C(Nc1ccccc1)Nc1ccc(C(=O)N2CCOCC2)cc1` gave a z-score of -0.0267.
In the case of `CCC(C)NC(=O)CSc1nc2c(sc(=S)n2Cc2ccco2)c(=O)n1-c1ccccc1` (stereo not drawn), the z-score was 0.437.
For `CCN(CC)S(=O)(=O)c1cccc(C(=O)N2CC(O)CC2C(=O)OC)c1` (stereo not drawn), the z-score was -0.00902.
With `CC1CCN(c2cc(N)c(Cl)cc2[N+](=O)[O-])CC1` the z-score was -0.475.
Molecule `CCN(CC)CCCNc1oc(-c2cccc(Cl)c2)nc1C#N` has a z-score of 1.31.
With `CCCCN1C(=S)SC(C)(C)C1/[N+]([O-])=C/c1cccnc1` (stereo not drawn) the z-score was -0.00445.
Molecule `O=C(NC(=S)Nc1cccc(Cl)c1N1CCCCC1)c1ccc2c(c1)OCCO2` has a z-score of 0.413.
With `COc1ccc(N(CC(O)CN2C(=O)NC(C)(C)C2=O)S(=O)(=O)c2ccccc2)cc1` (stereo not drawn) the z-score was -0.294.
Molecule `CCOC(=O)c1oc2ccccc2c1NC(=O)COc1ccc(F)cc1` has a z-score of -0.456.
Molecule `CCc1cc2c(cc3c(=O)n(CC(=O)NCCCN4CC(C)CC(C)C4)ncn32)s1` (stereo not drawn) has a z-score of 2.41.
For `CCOC(=O)c1ccccc1NC(=O)COC`, the z-score was -0.129.
For `COc1cccc(NC(=O)COc2ccc(C)cc2)c1`, the z-score was 4.04 (active).
In the case of `CCCCN1C2=C(C(=O)CCC2)C(c2ccc(Cl)c(Cl)c2)C2=C1c1ccccc1C2=O` (stereo not drawn), the z-score was -0.878.
`CCNC(=S)N/N=C(\C)c1ccc(Cl)s1` was tested, and the z-score was 4.7 (active).
With `O=C(NCCN1CCOCC1)c1cc(Sc2ccccc2Cl)nc2ccccc12` the z-score was -1.39.
For `CC(C)CNC(=S)NC(=O)c1ccc([N+](=O)[O-])cc1`, the z-score was 6.28 (active).
`Cc1ccc(NC(=O)COC(=O)c2ccc([N+](=O)[O-])s2)c(C)c1` gave a z-score of 0.229.
For `O=C(Nc1ncc(Br)s1)C(Cc1ccccc1)n1cccc1` (stereo not drawn), the z-score was 7 (active).
With `CC(C)Cc1nc2oc3c(NCCCN4CCOCC4)ncnc3c2c2c1CCC2` the z-score was 0.0144.
With `CCOC(=O)Cc1csc(NC(=O)Nc2ccccc2)n1` the z-score was 3.05 (active).
`O=C(Nc1ccccc1)/C(=C\c1ccc2c(c1)OCO2)NC(=O)c1ccco1` showed a z-score of -0.0407.
In the case of `COc1ccc(OCC(=O)N/N=C/c2ccsc2)cc1`, the z-score was 0.604.
`Cc1ccn2c(NC3CCCCC3)c(C)nc2c1` gave a z-score of -0.312.
With `CN(Cc1ccccc1)C(=O)CN(C1CCCCC1)S(C)(=O)=O` the z-score was 0.423.
With `CCC(C)NC(=O)c1ccccc1NC(=O)Nc1ccccc1` (stereo not drawn) the z-score was 6.32 (active).
`c1ccc(COc2ccc(OCCCN3CCCC3)cc2)cc1` gave a z-score of 0.306.
`N=c1c2c3c(sc2ncn1Cc1ccccc1)CCCC3` showed a z-score of 0.187.
Molecule `CCOC(=O)c1cnc2c(C#N)c(C)nn2c1C` has a z-score of 0.0622.
For `Cc1ccc(NC(=O)CN2C(=O)S/C(=C\C(=O)Nc3ccc(Cl)cc3)C2=O)cc1`, the z-score was -0.0557.
`Cc1ccc(NC(=O)CSc2nnc(CCCCCNC(=O)OC(C)(C)C)o2)c(C)c1` showed a z-score of 0.493.
Molecule `Cc1cccc(CN2C(=O)N/C(=C/c3ccc(C)s3)C2=O)c1` has a z-score of -0.147.
Molecule `COc1ccccc1NC(=O)COc1ccccc1` has a z-score of 0.137.
In the case of `Cn1c(CSc2nc3ccccc3s2)n[nH]c1=S`, the z-score was 1.41.
In the case of `COc1cc(NC(=O)c2ccc(C)cc2)c(OC)cc1NC(=O)CN1CCOCC1`, the z-score was -0.672.
With `COc1cc(OC)cc(C(=O)NNC(=O)NC2CCCCC2)c1` the z-score was -0.0486.
For `CCOc1cc2[nH]c(=S)n(CCCN(CC)CC)c(=O)c2cc1OCC`, the z-score was -0.475.
For `NC(=O)SCC(=O)Nc1ccc(Cl)cc1`, the z-score was 5.18 (active).
In the case of `O=C(/C=C/c1ccc(Cl)cc1)NC(=S)NN1CCCCC1c1cccnc1` (stereo not drawn), the z-score was 2.97.
In the case of `O=Cc1cn(-c2ccccc2)nc1-c1ccc2c(c1)OCCO2`, the z-score was -1.11.
For `COc1cccc(C(=O)N/N=C(/CCC(=O)O)c2ccccc2)c1`, the z-score was -0.189.
`Cc1cccc(NC(=O)c2cc(NC(=O)c3ccco3)ccc2Cl)n1` was tested, and the z-score was -0.288.
Molecule `COc1ccc(C(=O)NC(=S)N2CC(C)OC(C)C2)cc1` (stereo not drawn) has a z-score of 0.0339.
Molecule `CCCC(=O)Nc1nc2ccc(S(=O)(=O)N3CCCCC3)cc2s1` has a z-score of -0.273.
With `CCN(CC)c1nc2nonc2nc1N(CC)CC` the z-score was 2.53.
`Cc1ccc(Nc2cc(C)nn2-c2nc(C)cc(C)n2)cc1` showed a z-score of 0.547.
`Cc1ccccc1NC(=S)NNc1ncc(C(F)(F)F)cc1Cl` gave a z-score of 0.522.
Work on `Cn1c(N2CCC(C(N)=O)CC2)nc2c1c(=O)n(Cc1cccc(Br)c1)c(=O)n2C` yielded a z-score of -1.26.
For `Cc1ccccc1Nc1nc(-c2sc(NC(=O)c3ccco3)nc2C)cs1`, the z-score was -0.239.
With `Cc1ccc(N=Nc2c(C)[nH][nH]c2=O)c(C)c1` the z-score was 0.772.
In the case of `CCCSc1nc2sc3c(c2c(=O)[nH]1)CCN(Cc1ccccc1)C3`, the z-score was 3.04 (active).
`CSc1cc(C)n(-c2ccccc2)c(=S)c1C(C)=O` showed a z-score of -0.0675.
`C=CCNC(=O)CC(=O)N/N=C/c1ccc(F)cc1` gave a z-score of -0.18.
For `CCc1c(C)nc(SCC(=O)N2CCc3ccccc32)[nH]c1=O`, the z-score was 4.54 (active).
For `COc1ccccc1/C=N/NC(=O)CC(=O)NCc1cccnc1`, the z-score was -0.2.
In the case of `O=S(=O)(c1ccc(Cl)c(F)c1)N1CCC(c2nc(-c3ccncc3)no2)CC1`, the z-score was 8.06 (active).
In the case of `O=C1C2C3C=CC(C3)C2C(=O)N1Cc1ccc(CN2C(=O)C3C4C=CC(C4)C3C2=O)cc1` (stereo not drawn), the z-score was -0.294.
`CS(=O)(=O)N(CC(=O)N1CCN(c2ccccc2)CC1)c1ccc(Cl)c(C(F)(F)F)c1` was tested, and the z-score was -0.0753.
`CNC(=S)N1CCN(c2ccc([N+](=O)[O-])cc2)CC1` gave a z-score of -0.188.
Work on `O=C(c1ccccc1[N+](=O)[O-])N1CCC(Cc2ccccc2)CC1` yielded a z-score of -0.0322.
In the case of `CCOC(=O)C1CCCN(C(=O)c2cc(-c3ccccc3)on2)C1` (stereo not drawn), the z-score was 3.22 (active).
`CCCCOCCCNC(=O)/C=C/c1ccccc1Cl` showed a z-score of -0.149.
`CC(C)=CC(=O)Nc1nnc(-c2ccccc2)s1` showed a z-score of -0.169.
`O=C(Cc1ccccc1)Nc1c[nH]c(=O)[nH]c1=O` was tested, and the z-score was -0.449.
